The panel holds about 83,000 compounds, 20% with a hit somewhere; the sample as a whole holds those more often.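 Values shown are percent growth following 48 h exposure of cells in 96-well plates to a single concentration of compound; below 10 was considered active.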 Calls of active or inactive are those of the source.
Assays:
Assay in all cases: NCI-60 one-dose screen, 48 h (100 = growth as untreated, 0 = no growth, -100 = all killed)
Conditions in all cases: 10 µM unless noted
NCI-H23 lung = tested on: NCI-H23 lung
NCI-H226 lung = tested on: NCI-H226 lung
NCI-H322M lung = tested on: NCI-H322M lung
HOP-62 NSCLC = tested on: HOP-62 NSCLC
NCI-H460 lung = tested on: NCI-H460 lung
NCI-H522 lung = tested on: NCI-H522 lung
A549/ATCC NSCLC = tested on: A549/ATCC NSCLC
786-0 renal = tested on: 786-0 renal
COLO 205 colon = tested on: COLO 205 colon
HOP-92 NSCLC = tested on: HOP-92 NSCLC

Measured: growth

COC1=CC(=O)C[C@@H](C)[C@]12Oc1c(Cl)c(OC)cc(OC)c1C2=O
inactive: NCI-H23 lung 93.5% | NCI-H226 lung 99.9% | NCI-H322M lung 105% | HOP-62 NSCLC 88.3% | NCI-H460 lung 110% | NCI-H522 lung 80.5% | A549/ATCC NSCLC 97.5% | 786-0 renal 99.2% | COLO 205 colon 106%

COc1ccc(C2C(c3nn[nH]n3)=C(N)Oc3c2ccc2ccccc32)cc1 (stereo unspecified)
inactive: NCI-H23 lung 69.1% | NCI-H226 lung 82.4% | NCI-H322M lung 85.1% | HOP-62 NSCLC 70.3% | NCI-H460 lung 53.7% | NCI-H522 lung 23.9% | A549/ATCC NSCLC 72.5% | 786-0 renal 79.2% | COLO 205 colon 92.5%

CNc1ccc(NC)c2c1C(=O)c1ccccc1C2=O
inactive: NCI-H23 lung 70.1% | NCI-H226 lung 79.1% | NCI-H322M lung 84% | HOP-62 NSCLC 87% | NCI-H460 lung 91% | HOP-92 NSCLC 78.3% | NCI-H522 lung 97.1% | A549/ATCC NSCLC 100% | 786-0 renal 92.1% | COLO 205 colon 108%

CC/C=C\CCC/C=C1/C(=O)C=C[C@@H]1C/C=C\CCCC(=O)O
inactive: NCI-H23 lung 80.4% | NCI-H226 lung 90.3% | NCI-H322M lung 107% | HOP-62 NSCLC 100% | NCI-H460 lung 83.7% | NCI-H522 lung 29.9% | A549/ATCC NSCLC 79.9% | 786-0 renal 85.2% | COLO 205 colon 85.8%

COc1ccc2c(c1)C(=O)/C(=C/c1cccc(OCC(=O)Nc3nc(C)c(C)s3)c1)O2
inactive: NCI-H226 lung 71.8% | NCI-H322M lung 122% | HOP-62 NSCLC 94.8% | NCI-H460 lung 158% | A549/ATCC NSCLC 46.8%
active: NCI-H23 lung -38.6% | NCI-H522 lung -72.4% | 786-0 renal -17.2% | COLO 205 colon -59.1%

Cn1c2c(c3ccc(Cl)c(Cl)c31)C(C#N)C1(CCNCC1)NC2=O (stereo unspecified)
active: COLO 205 colon -76.6%
inactive: NCI-H23 lung 72.6% | NCI-H226 lung 44.1% | NCI-H322M lung 55.3% | HOP-62 NSCLC 23.8% | NCI-H460 lung 18.3% | NCI-H522 lung 47.3% | A549/ATCC NSCLC 31.2% | 786-0 renal 54.5%

Cc1ccc(/C=C/c2c(C(=O)/C=C/c3ccc(C(F)(F)F)cc3)c(C)nc3ccccc23)cc1
active: NCI-H23 lung -31.3% | NCI-H226 lung -46.1% | NCI-H322M lung -1.68% | HOP-62 NSCLC -37.2% | NCI-H460 lung -69.6% | NCI-H522 lung -10.5% | 786-0 renal -74.9% | COLO 205 colon -24.3%
inactive: A549/ATCC NSCLC 77.2%

CN(C)CCC=C1c2ccccc2C(C)(C)c2ccccc21
inactive: NCI-H23 lung 65.8% | NCI-H226 lung 122% | NCI-H322M lung 99.1% | HOP-62 NSCLC 64.5% | NCI-H460 lung 85.6% | NCI-H522 lung 76.5% | A549/ATCC NSCLC 88.9% | 786-0 renal 67.4% | COLO 205 colon 68.7%

CCCCC1CCCCN1C(=O)OCC (stereo unspecified)
inactive: NCI-H23 lung 102% | NCI-H226 lung 121% | NCI-H322M lung 101% | HOP-62 NSCLC 103% | NCI-H460 lung 107% | NCI-H522 lung 94.1% | A549/ATCC NSCLC 95.1% | 786-0 renal 93% | COLO 205 colon 102%

Cc1ccc(C(=O)CSc2nc(-c3ccc(Br)cc3)c(C#N)c(=O)[nH]2)cc1
inactive: NCI-H23 lung 92.6% | NCI-H226 lung 101% | NCI-H322M lung 100% | HOP-62 NSCLC 89.1% | NCI-H460 lung 102% | NCI-H522 lung 90% | A549/ATCC NSCLC 101% | 786-0 renal 98.7% | COLO 205 colon 102%

Cc1cc[c-]cc1.Fc1c[c-]c(-c2ccccn2)c(F)c1.[Pt+2].c1ccc(P(C[PH+](c2ccccc2)c2ccccc2)c2ccccc2)cc1
inactive: NCI-H322M lung 19.2% | 786-0 renal 23.1%
active: NCI-H23 lung 7.43% | NCI-H226 lung -2.11% | HOP-62 NSCLC 2.59% | NCI-H460 lung 3.67% | HOP-92 NSCLC -16.3% | NCI-H522 lung 8.51% | A549/ATCC NSCLC 8.52% | COLO 205 colon -41.2%

COc1ccc2[nH]c(O)c(C(=Nc3ccc(N(C)C(=O)CN4CCN(C)CC4)cc3)c3ccccc3)c2c1
inactive: NCI-H23 lung 21.2% | NCI-H226 lung 29% | NCI-H322M lung 61.1% | HOP-62 NSCLC 23.5% | NCI-H460 lung 15.3% | NCI-H522 lung 67.2% | A549/ATCC NSCLC 24.2% | 786-0 renal 42.4%
active: COLO 205 colon -6.6%

CC(=O)O[C@]1(C(C)=O)CCC2C3C[C@H](C)C4=CC(=O)CC[C@]4(C)C3CC[C@@]21C (stereo partly specified)
inactive: NCI-H23 lung 96.2% | NCI-H226 lung 73.6% | HOP-62 NSCLC 94.6% | NCI-H460 lung 103% | HOP-92 NSCLC 89.9% | NCI-H522 lung 74.8% | A549/ATCC NSCLC 73.3% | 786-0 renal 97.4% | COLO 205 colon 104%

CC(=O)OC[C@H]1OC(Sc2sc(C(=O)c3ccc(Br)cc3)c(N)c2-c2nc3ccccc3s2)[C@H](OC(C)=O)[C@@H](OC(C)=O)[C@@H]1OC(C)=O (stereo partly specified)
inactive: NCI-H23 lung 23.8% | NCI-H226 lung 28.1% | HOP-62 NSCLC 63.8% | NCI-H460 lung 44.3% | HOP-92 NSCLC 81.7% | NCI-H522 lung 63.8% | A549/ATCC NSCLC 71.5% | 786-0 renal 62.7% | COLO 205 colon 85%

COC(=O)[C@]12CC[C@@H](C)[C@H](C)[C@@H]1C1=CC[C@@H]3[C@@]4(C)C(C=O)=C[C@@](C)(COC(=O)c5ccco5)[C@@H]4C(=O)C[C@@]3(C)[C@]1(C)CC2
inactive: NCI-H23 lung 26.3% | NCI-H226 lung 22.5% | HOP-62 NSCLC 31.6% | NCI-H460 lung 18.1% | HOP-92 NSCLC 31.8% | NCI-H522 lung 10.7% | A549/ATCC NSCLC 10.1% | 786-0 renal 43.4%
active: COLO 205 colon -59.5%

COc1ccc2nc(NNC(=O)c3cnccn3)c3cccn3c2c1
inactive: NCI-H226 lung 14.9% | HOP-92 NSCLC 29.3%
active: NCI-H23 lung -24.3% | HOP-62 NSCLC 7.91% | NCI-H460 lung -2.09% | NCI-H522 lung -2.64% | A549/ATCC NSCLC 9.52% | 786-0 renal -12% | COLO 205 colon -27%

Cn1cc(-c2csc(-c3cccc(F)c3)n2)c2cccnc21
active: NCI-H23 lung -62.7% [100 µM] | NCI-H226 lung -14.4% [100 µM] | HOP-62 NSCLC -69.2% [100 µM] | NCI-H460 lung -59.6% [100 µM] | NCI-H522 lung -27.6% [100 µM] | A549/ATCC NSCLC 1% [100 µM] | 786-0 renal -81.6% [100 µM] | COLO 205 colon -66.5% [100 µM]

C=CCSc1nc2ccccc2cc1/C=N/O
inactive: NCI-H23 lung 81.9% | NCI-H226 lung 77.8% | HOP-62 NSCLC 77.1% | NCI-H460 lung 90.4% | HOP-92 NSCLC 58.2% | NCI-H522 lung 76.4% | A549/ATCC NSCLC 92.5% | 786-0 renal 100% | COLO 205 colon 94.1%

Cc1ccc(Nc2nc(N)nc(CSCC(=O)NN)n2)cc1
inactive: NCI-H23 lung 98.8% | NCI-H226 lung 97.8% | HOP-62 NSCLC 101% | NCI-H460 lung 107% | HOP-92 NSCLC 95.6% | NCI-H522 lung 96.7% | A549/ATCC NSCLC 107% | 786-0 renal 100% | COLO 205 colon 110%

Cc1ccc(C(=O)C2=C(O)C(=O)N(Cc3cccnc3)C2c2ccccc2F)o1 (stereo unspecified)
inactive: NCI-H23 lung 97.9% | NCI-H226 lung 96.5% | HOP-62 NSCLC 91.6% | NCI-H460 lung 107% | HOP-92 NSCLC 83.9% | NCI-H522 lung 106% | A549/ATCC NSCLC 87.3% | 786-0 renal 86.2% | COLO 205 colon 108%

CCc1c2c(nc3ccc(OC(=O)NCc4ccc(B5OC(C)(C)C(C)(C)O5)cc4)cc13)-c1cc3c(c(=O)n1C2)COC(=O)[C@]3(O)CC
active: NCI-H23 lung -28.3% | NCI-H226 lung -65.4% | HOP-62 NSCLC -5.68% | NCI-H460 lung -16.7% | HOP-92 NSCLC 8.05% | NCI-H522 lung -23.2% | A549/ATCC NSCLC 4.61% | 786-0 renal 6.78% | COLO 205 colon 7.58%

COc1ccc(Cl)cc1NC(=O)C(Br)C(Br)C(=O)O (stereo unspecified)
inactive: NCI-H23 lung 67% | NCI-H226 lung 70.9% | NCI-H322M lung 61.5% | HOP-62 NSCLC 56.6% | NCI-H460 lung 111% | A549/ATCC NSCLC 115% | 786-0 renal 102% | COLO 205 colon 105%
active: NCI-H522 lung -43.5%

Clc1cccc(Cl)c1C(Nc1nc2ccccc2s1)Nc1nc2ccccc2s1
inactive: NCI-H23 lung 101% | NCI-H226 lung 89.9% | HOP-62 NSCLC 99.7% | NCI-H460 lung 105% | HOP-92 NSCLC 17.3% | NCI-H522 lung 90.8% | A549/ATCC NSCLC 106% | 786-0 renal 110% | COLO 205 colon 114%

CCc1ccccc1-n1c(-c2ccc(Cl)cc2)cc(-c2ccc(Cl)cc2)c(C#N)c1=O
inactive: NCI-H226 lung 97.4% | NCI-H322M lung 83.7% | HOP-62 NSCLC 107% | NCI-H460 lung 93.9% | HOP-92 NSCLC 72.4% | NCI-H522 lung 78.1% | A549/ATCC NSCLC 94.7% | 786-0 renal 98% | COLO 205 colon 89.4%

O=C1N=c2cc3c(cc2=C/C1=C/c1sc(=S)n(CCc2ccc(O)cc2)c1O)OCCO3
inactive: NCI-H23 lung 71.2% | NCI-H226 lung 93.5% | HOP-62 NSCLC 97% | NCI-H460 lung 83.8% | HOP-92 NSCLC 56.7% | NCI-H522 lung 37.3% | A549/ATCC NSCLC 99.1% | 786-0 renal 80.5% | COLO 205 colon 75.6%

O=C(COc1ccc(/C=C2\Oc3ccccc3C2=O)cc1)c1ccc(Cl)cc1
inactive: NCI-H23 lung 107% | NCI-H226 lung 92.4% | HOP-62 NSCLC 91.1% | NCI-H460 lung 115% | NCI-H522 lung 96.1% | A549/ATCC NSCLC 112% | 786-0 renal 91% | COLO 205 colon 108%

Cc1ccc(Cc2cnc(NC(=O)c3ccc4noc(-c5ccccc5)c4c3)s2)cc1
inactive: NCI-H23 lung 94.4% | NCI-H226 lung 88.3% | HOP-62 NSCLC 64.8% | NCI-H460 lung 84.3% | HOP-92 NSCLC 103% | NCI-H522 lung 72.7% | A549/ATCC NSCLC 71.7% | 786-0 renal 96.2% | COLO 205 colon 107%

Fc1c[c-]c(-c2ccccn2)c(F)c1.[CH3-].[Pt+2].c1ccc(P(C[PH+](c2ccccc2)c2ccccc2)c2ccccc2)cc1
active: NCI-H23 lung -51.1% | NCI-H226 lung 3.56% | HOP-62 NSCLC 0.563% | NCI-H460 lung -68.8% | HOP-92 NSCLC -80.7% | NCI-H522 lung -24% | A549/ATCC NSCLC -0.672% | 786-0 renal -52.5% | COLO 205 colon -29.9%

COc1ccc(/C=C/c2c(C(=O)/C=C/c3ccc(F)cc3)c(C)nc3ccccc23)cc1
inactive: NCI-H23 lung 47.8% | NCI-H226 lung 67.3% | HOP-62 NSCLC 57.5% | NCI-H460 lung 15.9% | HOP-92 NSCLC 73.5% | NCI-H522 lung 43.9% | A549/ATCC NSCLC 91.6% | 786-0 renal 65.4% | COLO 205 colon 79.8%
